# Most compounds without a hit are left out; they make up all but 2.9% or so of the library.
# ZTA DNA inh: counter-screen for EBNA-1 inhibitors: inhibitors of Epstein-Barr virus ZTA; P03206; ZTA-DNA binding, fluorescence polarization; inhibition, % at 11 µM; hit rate 0.15% among 320,000; in the data active means inhibition above about 33%
# Target sequence (P03206 whole entry, looked up): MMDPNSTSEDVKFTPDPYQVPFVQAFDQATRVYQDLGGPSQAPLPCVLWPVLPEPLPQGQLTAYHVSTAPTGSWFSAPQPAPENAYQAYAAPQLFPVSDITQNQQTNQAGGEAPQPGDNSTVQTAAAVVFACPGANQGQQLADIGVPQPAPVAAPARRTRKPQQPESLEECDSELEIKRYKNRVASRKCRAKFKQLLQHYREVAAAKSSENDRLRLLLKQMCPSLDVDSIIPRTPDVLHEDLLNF
# rCAG binder: binders of r(CAG) RNA repeats, primary screen, biochemical, fluorescence. inhibition, % at 3 µM. hit rate 1.3% among 370,000. r(CAG) RNA repeat, TO-PRO-1 dye displacement fluorescence;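 active means inhibition above the plate cutoff, the mean of all test compounds on that plate plus 3 SD, cut at about 35% in these data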;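 further: 0% = DMSO alone and 100% = 100 µM mitoxantrone as full dye displacement; higher means more dye released from RNA so lower well fluorescence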
# PAFAH2 inh: PAFAH2 enzyme inhibitors, primary screen, biochemical, fluorescence polarization, human. AID 492956, 2010. inhibition, % at 3.39 µM. recombinant PAFAH2, FP-rhodamine activity probe. Platelet-activating factor acetylhydrolase 2, cytoplasmic (Homo sapiens), Q99487. hit rate 0.99% among 340,000;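 active means inhibition above the mean over all tested compounds plus 3 SD, cut at about 30% in these data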;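 further: inhibitors block probe labeling of enzyme so polarization drops; 0% = enzyme with DMSO and 100% = wells lacking PAFAH2 protein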
# PAFAH1B3 FP inh: PAFAH1B3 enzyme inhibitors, primary screen, biochemical, fluorescence polarization, human. AID 492972, 2010. inhibition, % at 3.39 µM. recombinant PAFAH1B3, FP-rhodamine probe. hit rate 0.28% among 340,000. Platelet-activating factor acetylhydrolase IB subunit alpha1 (Homo sapiens), Q15102;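 active means inhibition above the screen-wide average of all tested compounds plus 3 SD, cut at about 25% in these data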;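 further: 0% = enzyme with DMSO only and 100% = wells lacking PAFAH1B3 protein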
# EBNA-1 inh: EBNA-1 DNA-binding inhibitors, primary screen, biochemical, fluorescence polarization; inhibition, % at 14.8 µM; hit rate 0.34% among 300,000; in the data active means inhibition above about 28%
# PAFAH1B2 FP inh: PAFAH1B2 enzyme inhibitors, primary screen, biochemical, fluorescence polarization, human. Platelet-activating factor acetylhydrolase IB subunit alpha2 (Homo sapiens), P68402. recombinant PAFAH1B2, FP-rhodamine activity probe. inhibition, % at 3.39 µM. hit rate 1.2% among 340,000;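 active means inhibition above the mean of all tested compounds plus 3 SD, cut at about 24% in these data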;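 further: 0% = enzyme with DMSO and 100% = wells lacking PAFAH1B2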
# Target sequence (P68402 whole entry, looked up): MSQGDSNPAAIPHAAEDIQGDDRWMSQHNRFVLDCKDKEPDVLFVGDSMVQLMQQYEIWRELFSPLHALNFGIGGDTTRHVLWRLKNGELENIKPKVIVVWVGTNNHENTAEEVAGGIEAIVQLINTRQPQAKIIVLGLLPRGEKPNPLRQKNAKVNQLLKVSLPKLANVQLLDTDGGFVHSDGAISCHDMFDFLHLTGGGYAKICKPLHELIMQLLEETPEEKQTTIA
# PAFAH2 confirm: PAFAH2 enzyme inhibitors, confirmation, biochemical, fluorescence polarization, human; inhibition, % at 3.39 µM; recombinant PAFAH2, FP-rhodamine activity probe; hit rate 65% among 2,300; shares compounds with PAFAH2 inh;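 active means mean inhibition over three repeats above a set limit taken from the earlier primary screen, cut at about 30% in these data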;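 further: inhibitor blocks binding of rhodamine activity probe so polarization falls; 0% = enzyme with DMSO and 100% = wells lacking PAFAH2 protein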
# * = called active by the depositor; · = no result given.
SMILES,ZTA DNA inh,rCAG binder,PAFAH2 inh,PAFAH1B3 FP inh,EBNA-1 inh,PAFAH1B2 FP inh,PAFAH2 confirm
CC(C)(C)NC(=O)COC(=O)/C=C/c1ccc(F)cc1,8,-5,65*,9,7,0,47*
CNC(=O)COC(=O)/C=C/c1ccco1,0,1,0,6,-1,-4,·
O=C(COC(=O)/C=C/c1ccco1)Nc1cccc([N+](=O)[O-])c1,1,3,84*,10,18,4,85*
Cc1ccc(NC(=O)COC(=O)c2ccc(Cl)cc2)cc1S(=O)(=O)N(C)C,6,8,61*,-3,-3,-7,56*
O=C(NC1CCC(O)CC1)c1ccc(-c2ccc([N+](=O)[O-])cc2)o1 (stereo not drawn),-9,11,4,4,-5,0,·
CN(C)CC(=O)N[C@@H]1C[C@@H]2O[C@@H](CO)CC[C@@H]2O[C@@H]1CCc1ccc(C#Cc2ccccc2)cc1,·,6,·,·,·,·,·
COc1ccc(C(=O)OCC(=O)NCC2CCCO2)c(F)c1 (stereo not drawn),10,-1,38*,4,·,3,34*
COc1ccccc1/C=C/C(=O)OCC(=O)NCc1ccc2c(c1)OCO2,·,2,51*,6,·,5,33*
C=CCn1c(C)cc(C(=O)COC(=O)/C=C/c2cccc(OC)c2)c1C,-5,-9,55*,8,-3,2,46*
O=C(COC(=O)c1ccc2ncsc2c1)NCc1ccc(F)cc1,-15,7,51*,7,·,3,34*
Cc1ccsc1C(=O)OCC(=O)NCc1ccc(Cl)cc1,17,-1,39*,4,·,-1,40*
CN(C)CCNC(=O)c1cc2c(=O)n(C)c3ccccc3c2n1C,-1,13,47*,11,-3,2,2
CCC(=O)c1ccc(OCC(=O)NCC2COc3ccccc3O2)cc1 (stereo not drawn),-8,3,2,6,·,2,·
Cc1cc(C)cc(NC(=O)OC2CCC23CCCCC3)c1 (stereo not drawn),·,-1,·,·,·,·,·
CC1CCN(C(=O)COC(=O)c2ccc(N3CCCC3=O)cc2)CC1,4,2,37*,10,·,7,30*
O=c1c2ccccc2n(Cc2ccco2)n1[C@@H](Cc1ccccc1)Cn1cc(C2CCCC2)nn1,·,4,·,·,·,·,·
C/C=C/C(=O)OCC(=O)Nc1ccc(C)c(S(=O)(=O)N(C)C)c1,7,5,57*,1,17,7,48*
CCOc1ccc(Nc2nc(Nc3ccc(O)cc3)nc(C)c2[N+](=O)[O-])cc1,9,8,6,3,-9,6,·
C[C@H](O)[C@@H]1CN2CCc3c([nH]c4c(-c5ccccc5)cccc34)[C@@H]2C[C@@H]1N(C)C(=O)c1ccco1,·,7,·,·,·,·,·
O=C(NC1CCCN(C2Cc3ccccc3C2)C1)c1ccc(F)cc1Cl (stereo not drawn),1,0,42*,1,7,2,16
S=C(SSC(=S)N1CCOCC1)N1CCOCC1,·,3,·,·,·,·,·
Cc1ccc(C(=O)OCC(=O)NC(=O)c2cccn2C)cc1,-14,0,47*,2,-5,3,38*
CCCC(=O)Nc1nnc(S(=O)(=O)N(C)Cc2ccco2)s1,7,·,5,4,7,3,·
Cc1cc(C(=O)Nc2ccccc2C(=O)O)ccc1NC(=O)COc1ccccc1Cl,12,12,-2,8,2,6,·
COCCNC(=S)N(C)[C@H]1C[C@H]2c3[nH]c4c(-c5ccc6c(c5)OCO6)cccc4c3CCN2C[C@H]1[C@H](C)O,·,9,·,·,·,·,·
SMILES,ZTA DNA inh,rCAG binder,PAFAH2 inh,PAFAH1B3 FP inh,EBNA-1 inh,PAFAH1B2 FP inh,PAFAH2 confirm
COc1ccc(/C=N/n2c(-c3cc(C)[nH]n3)n[nH]c2=S)cc1,5,1,3,3,-6,-5,·
COc1ccc(C(CNS(=O)(=O)c2cccc(F)c2)N2CCCC2)cc1 (stereo not drawn),·,1,-5,5,·,4,·
COC(=O)C[C@@H]1CC[C@@H]2[C@@H](COc3ccc(NC(=O)Nc4cccc(Cl)c4)cc3C(=O)N2C)O1,·,6,·,·,·,·,·
CC(c1cccs1)N(C)Cc1nc(CCc2ccccc2)no1 (stereo not drawn),1,-6,11,-3,3,13,·
O=C(c1cc(F)ccc1F)N(Cc1ccccn1)CC1CCCO1 (stereo not drawn),·,2,·,·,·,·,·
CC(=O)c1ccc(NC(=O)COC(=O)c2c[nH]c3ccccc23)cc1,-2,3,45*,21,·,-10,29
N#C/C(=C\c1c(Cl)cccc1Cl)c1nc2ccccc2o1,6,4,33*,0,-11,-2,33*
COCc1cccc(-c2cc(C(=O)OC)c3n(c2=O)CCC3)c1,·,1,·,·,·,·,·
COc1cccc(/C=C/C(=O)OCC(=O)NCc2ccco2)c1OC,-7,-4,66*,7,5,0,53*
O=C(COC(=O)c1ccc2c(c1)OCO2)Nc1cccc(F)c1,-10,1,81*,-3,·,0,84*
CN(Cc1ccco1)C(=O)c1cc2c(s1)-c1ccc(Cl)cc1S(=O)(=O)C2,10,2,51*,3,7,-1,-10
COC(=O)C[C@H]1CC[C@H]2[C@H](COc3ccc(NC(=O)Cc4cccs4)cc3C(=O)N2C)O1,·,4,·,·,·,·,·
Cc1ccc(-c2cc(C(=O)NN=Cc3ccccc3OCC(=O)O)[nH]n2)cc1,·,24,·,·,·,·,·
Cc1c(Cl)cnc(NC(=O)COC(=O)c2ccc3c(c2)OCO3)c1Cl,-1,3,50*,8,2,3,30*
CCN(CC)S(=O)(=O)c1cccc(C(=O)N[C@H](C(=O)OCC(=O)Nc2ccccc2)C(C)C)c1,7,-3,51*,-10,0,5,39*
O=C(COc1ccc(Cl)cc1Cl)NN=C1CCCCC1,1,-1,15,6,-4,0,·
CC(C)COc1ccc(C(=O)OCC(=O)NCc2cccs2)cc1,·,3,41*,9,·,4,37*
CC(=O)N1C(C)(C)CC(=NOC(=O)c2ccccc2)CC1(C)C,-4,-5,67*,9,-13,4,57*
O=C(COC(=O)/C=C/c1ccco1)NCc1ccco1,-3,8,37*,17,-12,11,20

# Screening data (PubChem)
